Laboratory results published in ChEMBL document CHEMBL3988442, “University of Dundee, Small-Polar-MMV Screening Library” (2021).
Hit rate of the full screen: of about 48,000 compounds, about 13,000 (27%) showed an effect of 50% or more. The list shows a part of the results.

system: Wolbachia pipientis; test: Anti-Wolbachia Cell-Based Screen; assay type: functional; set-up: scale not given: in the data most compounds retested in dose-response had high values; details: 5 µM

SMILES	Percent Effect
CC(=O)N1CCCC(Cc2cncc(Br)c2)C1 (configuration not stated)	130.8%
Cc1cc(C)nc(C2CCN(c3ccncn3)C2)n1 (configuration not stated)	136%
Cc1nnc(N2CCN(C(=O)NC3CC3)CC2)c(C(N)=O)c1C	-22.89%
CN(Cc1nc2ccccc2[nH]1)C(=O)C(C)(C)n1cc(Cl)cn1	2.79%
O=C(O)C(F)(F)F.O=C(c1cnccn1)N1C[C@@H]2CCN(c3cnccn3)C[C@@H]2C1	21.49%
Cc1ccc(CN(C)CC(=O)NC2(C)CCS(=O)(=O)C2)cc1 (configuration not stated)	2.715%
N#Cc1ccnc(N2CCN(C(=O)Cc3ccc4c(c3)CCO4)CC2)c1	-0.6491%
CCn1cc(C(=O)NCC(OC)c2cccc(Cl)c2)cn1 (configuration not stated)	4.602%
Cc1nc(-c2cccc(N3CCC(NC4CCOCC4)CC3)c2)cs1	-8.689%
O=C(NC1(c2cccc(F)c2)CCOCC1)c1ccoc1	-9.671%
CC(C)c1cc(C2CCCN2C(=O)CN2C(=O)OC(C)(C)C2=O)no1 (configuration not stated)	116.9%
CC(C)[C@@H]1CN(C(=O)CCc2ccc(F)cc2)C[C@H]1C(=O)O	-26.1%
CCN(CC)C(=O)[C@@H]1C[C@@H](NC(=O)c2cccn2C2CC2)CN1C	0.5236%
CC(C)n1c(C(=O)N2CCCC2)nc2c1CCN(C)C2.O=C(O)C(F)(F)F	-17.76%
Cc1cc(CN2CC[C@H]3[C@H]2CCN3CC(=O)N(C)C)oc1C.O=C(O)C(F)(F)F.O=C(O)C(F)(F)F	-40.85%
COCC(O)CNC(=O)c1cnc(-c2ccccc2)nc1O (configuration not stated)	-15.86%
COCCNc1nc(-c2ccc(S(=O)(=O)N3CCCCC3)cc2)cs1	16.68%
COCC(=O)N1CCC2(CCC2N(C)Cc2ccco2)CC1.O=C(O)C(F)(F)F (configuration not stated)	-4.207%
CS(=O)(=O)NCc1ccc2c(c1)CCC2	-9.378%
CC(=O)c1ccc(N2CCC3(CCC(=O)N(CCCO)C3)CC2)nc1	-7.997%
Cc1nn(C)c(N(C)C)c1CNCc1cccc(Cn2ccnc2)c1	81.6%
CC[C@H](C)Nc1nccc(-c2cnc3sc(C)cn3c2=O)n1	91.04%
Cc1ccc([C@@H]2CN(C(=O)c3cccnn3)C[C@H]2NC(=O)C2CC2)cc1	2.45%

SMILES	Percent Effect
O=S(=O)(NCc1cccnc1OC1CCCC1)N1CCCCC1	6.628%
Cl.Cl.Cn1cnc2c(N3CCCC3)nc(C3CCNCC3)cc21	-10.47%
CCN1CC(C(=O)NCc2noc(Cc3ccccc3)n2)CCC1=O (configuration not stated)	-8.005%
CC(C)c1nc(CN2CCCC(O)C2)cs1 (configuration not stated)	12.3%
CCn1nc(C)c(CNC(=O)c2cn(CCC3CCCCN3)nn2)c1C (configuration not stated)	-6.64%
Cc1nc(-c2ccccc2)c(C(=O)N2CCC3(CC(=O)NC3=O)C2)s1 (configuration not stated)	-0.3979%
CC(C)c1nc(O)c2nnn(C[C@@H]3CCCN(Cc4ccsc4)C3)c2n1	123.6%
CCOc1nnc(CN(C)C2CCCN(c3ccc(C)nn3)C2)s1 (configuration not stated)	91.1%
COc1ccccc1C(N)CC(C)C (configuration not stated)	-3.152%
Cc1cc(C)c2c(N(C)CC3CCN(CC(C)C)C3)ncnc2n1 (configuration not stated)	16%
Cc1ncc(CN(C)CC(O)c2cccc(C(F)(F)F)c2)s1 (configuration not stated)	2.292%
COCCOc1ccc(NC(=O)C2CC(=O)N(C3CC3)C2)cn1 (configuration not stated)	124.3%
CCOC(=O)c1coc(N2CCN(C(=O)c3cccc(OC)c3)CC2)n1	-22.87%
CCS(=O)(=O)N1CCc2cc(C(=O)NC)c(N(C)C)nc2CC1	15.07%
Cc1cccnc1CNCC1(O)CCCN(Cc2ccc(F)cc2)C1=O (configuration not stated)	9.379%
O=C(O)C(F)(F)F.O=C(O)C(F)(F)F.O=C(O)C(F)(F)F.c1cc(CN2C[C@@H]3OCCN(CCN4CCCC4)[C@@H]3C2)cs1	-11.54%
CN(C)Cc1cc(-c2nccn2CCn2cccn2)ccc1O	-0.09991%
CC(C)NC(=O)N1CCc2c(CNc3ncccn3)cncc2C1.Cl	-8.609%
Nc1nccnc1C1CN(C(=O)COc2cccnc2)CCO1 (configuration not stated)	107.6%
O=C(O)C(F)(F)F.O=C(O)C(F)(F)F.c1c(CN2CCCC2)nc2n1CCN(C1CCOCC1)C2	102.1%
CC1(C)[C@H](Cc2cc(CO)on2)C[C@@H]1N(CC1CC1)CC1CC1	3.295%
Cc1ccc(OCc2cccc(C(=O)N(C)C(C)CC#N)c2)cn1 (configuration not stated)	-5.236%
Cc1nc(CN2CCN(C3CCOC3)Cc3cccnc32)cs1.O=C(O)C(F)(F)F.O=C(O)C(F)(F)F.O=C(O)C(F)(F)F (configuration not stated)	-13.84%

SMILES	Percent Effect
O=C(O)C(F)(F)F.O=C(c1ccncc1)N1C[C@@H]2CCN(c3cccnc3)C[C@@H]2C1	-5.49%
CC(C)c1cc(N2CCC(C(C)N3CCCC3)CC2)n2nccc2n1 (configuration not stated)	-4.218%
Cc1ccc(C(O)CNC(=O)NCc2nc(C)cs2)cc1 (configuration not stated)	-27.45%
Cc1ccc(-n2c(COC(C)C)n[nH]c2=O)cc1	-8.363%
CNC(=O)CS(=O)(=O)C1CCN(S(=O)(=O)c2ccccc2Br)CC1	9.932%
Cl.O=C(NCC1CCC2(CCNCC2)CO1)c1cnccn1 (configuration not stated)	3.528%
CCn1cnnc1CNC(=O)NCC(C(C)C)N1CCC(C)CC1 (configuration not stated)	-9.877%
COc1c(CNCCC(=O)NC2CCCCC2)c(C(C)C)nn1C	109.1%
Cn1cc(S(=O)(=O)Nc2ccc3[nH]c(C4CCC4)nc3c2)cn1	-3.023%
O=C(c1ccco1)N1Cc2nccn2CC(Cn2ncccc2=O)C1 (configuration not stated)	108.6%
CC(SCCNS(=O)(=O)c1cnn(C)c1)c1cccc(F)c1 (configuration not stated)	13.07%
CN(C)C(=O)N1CCN(C)c2ncccc2C1	5.475%
CCC(=O)N1CCN(C(=O)Nc2ccccc2-c2cccs2)CC1	-6.486%
c1ccc(-c2ncc3c(n2)C2(CCN(c4ncccn4)C2)COC3)cc1 (configuration not stated)	-0.2326%
Cc1csc(CNC(=O)N(C)Cc2ccc([S+](C)[O-])cc2)n1 (configuration not stated)	-10.57%
Cc1nc(COC[C@]23COC[C@H]2CN(Cc2ccoc2)C3)cs1.O=C(O)C(F)(F)F	-5.417%
Cc1cc(C[C@@H]2COC[C@@H]2NC(=O)CN2CCCCCC2)on1	40.3%
CCc1nccn1C1CCCN(C(=O)c2ccc3nncn3c2)C1 (configuration not stated)	-7.143%
Cc1ccc([C@H]2CN(CCO)C[C@@H]2NC(=O)CN2CCCCC2=O)o1	92.71%
CC(C)CCN(C)C(=O)c1cnc2c(cnn2CC(C)C)c1	1.745%
CN(C)C1CCC2(CCN(Cc3cccnc3)CC2)c2ccccc21.O=C(O)C(F)(F)F.O=C(O)C(F)(F)F.O=C(O)C(F)(F)F (configuration not stated)	103.9%
CC(C)c1nc(CN2CCCN(c3nccs3)CC2)no1	89.07%
COCC(=O)Nc1cc(Br)cnc1OCC(F)(F)F	-8.259%

SMILES	Percent Effect
Cc1n[nH]cc1CNC(=O)CCCc1cccs1	-6.834%
CNC(=O)c1ccc(NC(=O)NC(C)CCc2cccn2C)c(C)c1 (configuration not stated)	7.929%
COCCN(Cc1ccoc1)C(=O)c1c(F)cccc1Cl	-1.026%
O=C(Cc1ccccn1)N1CCC2(CC1)CN(CC1CC1)C(=O)CO2.O=C(O)C(F)(F)F	15%
Cc1occc1C(=O)NCC(=O)NCCCOc1ccc(F)cc1	-8.265%
O=C(c1ccc2c(c1)CCC2)N1CCn2ncnc2C1	98.73%
CCn1cc(CN(C)S(=O)(=O)c2cc(Cl)ccc2Cl)cn1	2.949%
O=C(C1CCCC1)N1CC2(CCNC2)OCc2ccccc21 (configuration not stated)	106%
CN1C(=O)CC(C(=O)O)C12CCN(Cc1cc(Cl)ccc1F)CC2 (configuration not stated)	-0.96%
O=C(NC1CC1)[C@@H]1C[C@@H]2CCN(Cc3ccccc3)C[C@H]2O1.O=C(O)C(F)(F)F	-0.327%
Cn1ccnc1CNC(=O)CCc1cccc(F)c1	127.3%
Cc1csc(C2(NCC(O)COc3ccc(F)cc3)CCC2)n1 (configuration not stated)	-11.72%
CN1CC(C(=O)NCc2cccnc2OCc2ccccc2)CC1=O (configuration not stated)	10.22%
O=C(Nc1ccc(Cl)cn1)C1CCCN(CCc2ccccn2)C1 (configuration not stated)	0.2896%
NCCN1C(=O)CC[C@H]2CN(Cc3ccc4occc4c3)CC[C@H]21	-1.233%
CC(C)CNC[C@H]1O[C@H](Cc2cc(-c3ccccn3)on2)CC[C@@H]1O	-6.166%
CC(Cn1cncc1-c1cnn(C2CCCCC2)c1)N1CCCCC1.Cl (configuration not stated)	109.8%
COc1ccc(C(C(=O)O)N2CCN(C3CCCCC3)CC2)cc1OC (configuration not stated)	-12.55%
CCC(=O)N1CSCC1C(=O)N(C)CCc1ccccc1 (configuration not stated)	-0.07211%
Cn1nnc2cc(C(=O)N3CCC(Nc4cccnn4)CC3)ccc21	108.7%
CNC(=O)NCC(=O)Nc1ccccc1N1CCc2ccccc21	-5.269%
Cc1cnn(CCC(=O)Nc2cccnc2N2CCC(CO)CC2)c1	-13.92%
CS(=O)(=O)N1CC[C@H]2C[C@@H](C(=O)N3CCOCC3)O[C@@H]2C1	-11.49%
